Data as given in PubChem BioAssay AID1159580 (chemical genetic matrix, 2015).
Out of some 5,500 compounds screened, about 2,000 (36%) were called active. Roughly 18% stayed inconclusive and do not appear here. No stated cut-off is given here; in the data, active means normalized growth mostly below about 0.91 (no sharp cut-off); inconclusive means no clear call, values can overlap the other calls; inactive means mostly above about 0.92. Some of the results follow.

Assay: chemical genetic growth profiling, strain panel (AID 1159580);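 further: tested at 20 µM; growth read once vehicle control cultures reached saturation at 30 °C; 1 = growth at the plate median or of vehicle wells; lower values mean less growth of the strain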
Details: growth OD

Measured: normalized growth

Nc1ccn(C2O[C@H](CO)[C@@H](O)[C@H]2O)c(=O)n1 (some centres undefined)
inactive: S. cerevisiae deletion strains, locus YJR075W, strain HOC1, active compounds read low 1.02 | S. cerevisiae deletion strains, locus YKL009W, strain mrt4, active compounds read low 1.04 | S. cerevisiae deletion strains, locus YKL068W, active compounds read low 1 | S. cerevisiae deletion strains, locus YKL085W, strain MDH1 (second series), active compounds read low 1 | S. cerevisiae deletion strains, locus YKL085W, strain MDH1, active compounds read low 1 | S. cerevisiae deletion strains, locus YKL160W, strain elf1, active compounds read low 0.994 | S. cerevisiae deletion strains, locus YKL190W, strain CNB1, active compounds read low 0.989 | S. cerevisiae deletion strains, locus YKR001C, strain vps1, active compounds read low 1.03 | S. cerevisiae deletion strains, locus YKR026C, strain gcn3, active compounds read low 1 | S. cerevisiae deletion strains, locus YKR091W, strain srl3, active compounds read low 0.986 | S. cerevisiae deletion strains, locus YLL001W, strain dnm1, active compounds read low 0.989 | S. cerevisiae deletion strains, locus YLL026W, active compounds read low 0.994 | S. cerevisiae deletion strains, locus YLL041C, strain sdh2, active compounds read low 0.987 | S. cerevisiae deletion strains, locus YLR027C, strain aat2, active compounds read low 0.984 | S. cerevisiae deletion strains, locus YLR039C, strain RIC1, active compounds read low 1.01 | S. cerevisiae deletion strains, locus YLR058C, strain SHM2, active compounds read low 0.998 | S. cerevisiae deletion strains, locus YLR102C, strain apc9, active compounds read low 1.01 | S. cerevisiae deletion strains, locus YLR113W, strain HOG1, active compounds read low 1.01 | S. cerevisiae deletion strains, locus YLR221C, strain rsa3, active compounds read low 1 | S. cerevisiae deletion strains, locus YLR258W, strain gsy2, active compounds read low 1 | S. cerevisiae deletion strains, locus YLR262C, strain YPT6 (second series), active compounds read low 0.992 | S. cerevisiae deletion strains, locus YLR262C, strain YPT6, active compounds read low 1.05 | S. cerevisiae deletion strains, locus YLR268W, strain sec22, active compounds read low 1.05 | S. cerevisiae deletion strains, locus YLR320W, strain mms22, active compounds read low 0.995 | S. cerevisiae deletion strains, locus YLR330W, strain CHS5, active compounds read low 0.986 | S. cerevisiae deletion strains, locus YLR342W, strain FKS1 (second series), active compounds read low 1.02 | S. cerevisiae deletion strains, locus YLR342W, strain FKS1, active compounds read low 0.995 | S. cerevisiae deletion strains, locus YLR357W, strain rsc2, active compounds read low 0.964 | S. cerevisiae deletion strains, locus YLR370C, strain arc18, active compounds read low 0.998 | S. cerevisiae deletion strains, locus YLR371W, strain rom2, active compounds read low 1.01 | S. cerevisiae deletion strains, locus YLR384C, strain iki3, active compounds read low 1 | S. cerevisiae deletion strains, locus YLR418C, strain cdc73, active compounds read low 1.01 | S. cerevisiae deletion strains, locus YML016C, strain PPZ1, active compounds read low 1 | S. cerevisiae deletion strains, locus YML032C, strain rad52, active compounds read low 0.993 | S. cerevisiae deletion strains, locus YML120C, strain ndi1, active compounds read low 0.979 | S. cerevisiae deletion strains, locus YML124C, strain tub3, active compounds read low 1.01 | S. cerevisiae deletion strains, locus YMR058W, strain fet3, active compounds read low 0.983 | S. cerevisiae deletion strains, locus YMR078C, strain ctf18, active compounds read low 1.02 | S. cerevisiae deletion strains, locus YMR125W, strain sto1, active compounds read low 0.973 | S. cerevisiae deletion strains, locus YMR129W, active compounds read low 0.991 | S. cerevisiae deletion strains, locus YMR205C, strain PFK2, active compounds read low 0.998 | S. cerevisiae deletion strains, locus YMR223W, strain ubp8, active compounds read low 1.02 | S. cerevisiae deletion strains, locus YMR231W, strain pep5, active compounds read low 0.979 | S. cerevisiae deletion strains, locus YMR307W, strain GAS1, active compounds read low 1.05 | S. cerevisiae deletion strains, locus YNL067W, strain RPL9B, active compounds read low 1.03 | S. cerevisiae deletion strains, locus YNL071W, strain lat1, active compounds read low 0.983 | S. cerevisiae deletion strains, locus YNL128W, strain TEP1, active compounds read low 1.01 | S. cerevisiae deletion strains, locus YNL153C, strain GIM3, active compounds read low 1.03 | S. cerevisiae deletion strains, locus YNL183C, strain NPR1, active compounds read low 0.933 | S. cerevisiae deletion strains, locus YNL209W, strain ssb2, active compounds read low 0.992 | S. cerevisiae deletion strains, locus YNL233W, strain BNI4, active compounds read low 1.05 | S. cerevisiae deletion strains, locus YNL248C, strain rpa49, active compounds read low 0.984 | S. cerevisiae deletion strains, locus YNL250W, strain rad50, active compounds read low 1 | S. cerevisiae deletion strains, locus YNL271C, strain bni1, active compounds read low 1.01 | S. cerevisiae deletion strains, locus YNL298W, strain CLA4, active compounds read low 1 | S. cerevisiae deletion strains, locus YNL307C, strain MCK1, active compounds read low 1.02 | S. cerevisiae deletion strains, locus YNL322C, strain KRE1 (second series), active compounds read low 1.01 | S. cerevisiae deletion strains, locus YNR049C, strain mso1, active compounds read low 0.985 | S. cerevisiae deletion strains, locus YNR052C, strain pop2, active compounds read low 1.01 | S. cerevisiae deletion strains, locus YOL006C, strain TOP1, active compounds read low 1.09 | S. cerevisiae deletion strains, locus YOL012C, strain htz1 0.74 | S. cerevisiae deletion strains, locus YOL147C, strain pex11, active compounds read low 1 | S. cerevisiae deletion strains, locus YOR001W, strain rrp6, active compounds read low 0.98 | S. cerevisiae deletion strains, locus YOR061W, strain CKA2, active compounds read low 1.01 | S. cerevisiae deletion strains, locus YOR069W, strain VPS5, active compounds read low 1.01 | S. cerevisiae deletion strains, locus YOR070C, strain gyp1, active compounds read low 1 | S. cerevisiae deletion strains, locus YOR080W, strain dia2, active compounds read low 1 | S. cerevisiae deletion strains, locus YOR083W, strain WHI5, active compounds read low 0.992 | S. cerevisiae deletion strains, locus YOR106W, strain vam3, active compounds read low 1.02 | S. cerevisiae deletion strains, locus YOR136W, strain idh2, active compounds read low 1.01 | S. cerevisiae deletion strains, locus YOR144C, strain elg1, active compounds read low 1.01 | S. cerevisiae deletion strains, locus YOR184W, strain ser1, active compounds read low 1.02 | S. cerevisiae deletion strains, locus YOR231W, strain MKK1, active compounds read low 0.997 | S. cerevisiae deletion strains, locus YOR265W, strain rbl2, active compounds read low 0.988 | S. cerevisiae deletion strains, locus YOR270C, strain vph1, active compounds read low 0.956 | S. cerevisiae deletion strains, locus YOR290C, strain snf2, active compounds read low 0.989 | S. cerevisiae deletion strains, locus YOR316C, strain cot1, active compounds read low 1.01 | S. cerevisiae deletion strains, locus YPL051W, strain arl3, active compounds read low 1 | S. cerevisiae deletion strains, locus YPL055C, strain LGE1, active compounds read low 1.01 | S. cerevisiae deletion strains, locus YPL078C, strain atp4, active compounds read low 0.993 | S. cerevisiae deletion strains, locus YPL106C, strain sse1, active compounds read low 0.992 | S. cerevisiae deletion strains, locus YPL240C, strain hsp82, active compounds read low 1 | S. cerevisiae deletion strains, locus YPL256C, strain CLN2, active compounds read low 1 | S. cerevisiae deletion strains, locus YPR119W, strain clb2, active compounds read low 0.996 | S. cerevisiae deletion strains, locus YPR141C, strain kar3, active compounds read low 1.01 | S. cerevisiae deletion strains, locus YPR163C, strain tif3, active compounds read low 1.01 | S. cerevisiae deletion strains, locus YPR167C, strain met16, active compounds read low 1.01 | S. cerevisiae deletion strains, strain wtn01, active compounds read low 1.05 | S. cerevisiae strains, strain wild type, active compounds read low 0.98
